Screening data deposited in PubChem by Broad Institute.
The entries come from a sample that favours hits as a whole.
IDE exosite inh = exo-site inhibitors of human IDE, primary screen, biochemical, fluorescence anisotropy, probe displacement | Insulin-degrading enzyme (Homo sapiens), P14735 | purified IDE, FL-6b probe fluorescence polarization; stronger effect = lower value | z-score at 20 µM | actives 6.3% (n = 17,000) | AID 1259349, 2017;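 active means z-score of -3 or lower, meaning strong loss of probe binding signal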;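 further: His-tagged human IDE residues 42-1019 made in E. coli with 30 nM FL-6b probe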
The depositor's hits bear a star.

SMILES	IDE exosite inh
COCC(=O)N1CCCCN2[C@H](CO)[C@H](c3ccc(-c4ccccc4)cc3)[C@H]2C1	-0.28
CC(=O)N1CC(=O)N2[C@H](C1)[C@H](c1ccc(-c3ccc(C#N)cc3)cc1)[C@@H]2CO	4.5
O=C(Nc1ccc2c(c1)[C@H]1C[C@H](CC(=O)N3CCc4ccccc4C3)O[C@H](CO)[C@H]1O2)c1ccc2c(c1)OCO2	0.12
Fc1ccc(-c2ccc(C3[C@@H]4CN(Cc5cccc(F)c5)C[C@H]3N4)cc2)cc1 (stereo partly drawn)	3.7
C/C=C/c1ccc([C@@H]2[C@@H](CO)N(Cc3nccs3)C23CN(CC2CCCC2)C3)cc1	0.73
c1cncc(-c2ccc(C3[C@@H]4CN(Cc5ccc6c(c5)OCO6)C[C@H]3N4)cc2)c1 (stereo partly drawn)	-1.1
COc1ccccc1NC(=O)N1CC(=O)N2[C@H](C1)[C@H](c1ccc(-c3cccc(C)c3)cc1)[C@@H]2CO	-1.8
N#C[C@@H]1[C@H](c2ccc(C#Cc3ccccc3F)cc2)[C@@H](CO)N1C(=O)C1CCC1	-4.8*
COc1cccc(C#Cc2ccc([C@@H]3[C@H](CO)N4C(=O)CN(C(=O)C5CC5)C[C@@H]34)cc2)c1	-6.3*
O=C(c1ccc(F)cc1)N1CC(=O)N2[C@@H](CO)[C@H](c3ccc(C#CC4CCCCC4)cc3)[C@@H]2C1	2.9
CCS(=O)(=O)Nc1ccc2c(c1)C(=O)N(C)[C@H]1CC[C@H](CC(=O)N[C@H]3CCN(Cc4ccccc4)C3)O[C@@H]1CO2	-0.44
O=S(=O)(c1ccccc1F)N1CCCCN2[C@@H](CO)[C@@H](c3ccc(-c4cccnc4)cc3)[C@@H]2C1	-13*
Cn1cnc(S(=O)(=O)N2CCCCN3[C@H](CO)[C@@H](c4ccc(-c5ccccc5)cc4)[C@@H]3C2)c1	-9.4*
O=C(c1ccc(F)cc1)N1CCCCN2[C@H](CO)[C@H](c3ccc(C#CC4(O)CCCC4)cc3)[C@H]2C1	-3.2*
CCc1sc(N2[C@H](C#N)[C@H](c3ccccc3-c3ccccc3)[C@H]2CO)nc1C	-0.55
CC(=O)N(C)C[C@@H]1[C@H](c2ccc(-c3cccc(C#N)c3)cc2)[C@H](CO)N1C(C)=O	0.66
CN(C)C(=O)c1ccc(-c2ccc([C@@H]3[C@@H](CO)N4C(=O)CN(C(=O)CC5CC5)C[C@@H]34)cc2)cc1	1.4
COc1cccc(-c2ccc([C@@H]3[C@@H](CO)N4C(=O)CN(C(=O)c5cccnc5)C[C@@H]34)cc2)c1	-3.7*
O=C(Cc1ccccn1)N1CC(=O)N2[C@H](C1)[C@@H](c1ccc(-c3ccc(F)cc3)cc1)[C@@H]2CO	1.9
CCCNC(=O)N1CC(=O)N2[C@H](C1)[C@@H](c1ccc(C#Cc3cccc(OC)c3)cc1)[C@@H]2CO	0.17
CN(C)C(=O)c1ccc(-c2ccc([C@H]3[C@H]4CN(C(=O)C5CC5)CCCCN4[C@H]3CO)cc2)cc1	2.2
OC[C@H]1[C@@H](c2ccc(-c3ccccc3F)cc2)[C@H]2CN(Cc3cncnc3)CCCCN21	-3.2*
CCC(=O)N1CCCCN2[C@@H](CO)[C@@H](c3ccc(C#Cc4cccnc4)cc3)[C@@H]2C1	-3.1*
COc1ccc(-c2ccc([C@H]3[C@@H](C#N)N(C(=O)c4cccc(F)c4)[C@H]3CO)cc2)cc1	3.1
CC(C)[C@@H]1COCc2cn(nn2)CCC[C@@H](C)C(=O)N1	2
SMILES	IDE exosite inh
COc1ccc2c3c(n(C)c2c1)[C@@H](CO)N(C(C)=O)CC31CCN(Cc2ccccc2OC)CC1	-0.48
CN(C)CC#Cc1ccc([C@H]2[C@@H](CO)N3CCCCN(C(=O)CN(C)C)C[C@H]23)cc1	4
N#C[C@H]1[C@@H](c2ccc(C3=CCCCC3)cc2)[C@@H](CO)N1S(=O)(=O)c1ccccc1	1.1
O=C(C1CCCC1)N1CC(=O)N2[C@H](C1)[C@H](c1ccc(C#CC3CCCC3)cc1)[C@@H]2CO	2.2
O=C(NC[C@@H]1N[C@@H](CO)[C@@H]1c1ccc(-c2ccccc2F)cc1)c1ccccn1	-4.5*
O=C(c1cccnc1)N1CC(=O)N2[C@H](CO)[C@H](c3ccc(-c4ccc(F)cc4)cc3)[C@@H]2C1	0.28
O=C(C1CC1)N1CC(=O)N2[C@@H](CO)[C@@H](c3ccc(C#CCc4ccccc4)cc3)[C@@H]2C1	-3.3*
O=C(C1CCOCC1)N1CC(=O)N2[C@@H](CO)[C@@H](c3ccc(Br)cc3)[C@@H]2C1	1.4
CN(C)CC#Cc1ccc([C@@H]2[C@@H](CO)N3CCCCN(C(=O)CN(C)C)C[C@H]23)cc1	1.4
COCC#Cc1ccc([C@H]2[C@H]3CN(C(=O)Nc4cc(F)ccc4F)CC(=O)N3[C@H]2CO)cc1	2.7
O=C(Nc1ccccc1)N1CC(=O)N2[C@H](CO)[C@@H](c3ccc(-c4ccc(F)cc4)cc3)[C@@H]2C1	2.1
COc1ccc(-c2ccc([C@@H]3[C@@H](CO)N4CCCCN(C(=O)c5ccc6c(c5)OCO6)C[C@@H]34)cc2)cc1	4.8
O=C(Nc1cccc(F)c1)N1CC(=O)N2[C@H](C1)[C@@H](c1ccc(-c3ccc(F)cc3)cc1)[C@@H]2CO	1.3
COc1ccc(C#Cc2ccc([C@H]3[C@H](CO)N4C(=O)CN(C(=O)c5cccnc5)C[C@@H]34)cc2)cc1	-0.48
COCC#Cc1ccc([C@@H]2[C@H](CO)N3CCCCN(S(=O)(=O)c4ccccc4C)C[C@@H]23)cc1	-3.1*
COc1ccc(S(=O)(=O)Nc2ccc3c(c2)C(=O)N([C@@H](C)CO)C[C@@H](C)[C@@H](CN(C)C(=O)Nc2c(C)noc2C)OCCCC[C@@H](C)O3)cc1	1.1
Cc1ccccc1S(=O)(=O)N1CCCCN2[C@H](C1)[C@H](c1ccc(-c3cccnc3)cc1)[C@@H]2CO	4.1
C[C@@H]1CCCCO[C@@H](CN(C)Cc2ccc(C(F)(F)F)cc2)[C@@H](C)CN([C@@H](C)CO)C(=O)c2cc(NC(=O)Nc3cccc4ccccc34)ccc2O1	0.41
CCCC#Cc1ccc([C@@H]2[C@H](CO)N3C(=O)CN(C(=O)Nc4ccccc4)C[C@@H]23)cc1	1.1
Cn1cnc(S(=O)(=O)N2CCCCN3[C@@H](CO)[C@H](c4ccc(C#CC5CCCC5)cc4)[C@@H]3C2)c1	3.3
N#C[C@@H]1[C@@H](c2ccc(-c3cccc(F)c3)cc2)[C@H](CO)N1C(=O)c1cccnc1	0.16
O=C(Nc1ccccc1F)N1CCCCN2[C@H](CO)[C@H](c3ccc(C#Cc4ccccc4)cc3)[C@@H]2C1	-1.7
COc1cccc(C#Cc2ccc([C@H]3[C@@H](CO)N4C(=O)CN(C(=O)Cc5ccccc5)C[C@@H]34)cc2)c1	1.4
CCC(=O)N1CC2(C1)CN(Cc1cccc(Cl)c1)[C@H](CO)c1[nH]c3cc(OC)ccc3c12	-2.3
COc1ccc(S(=O)(=O)Nc2ccc3c(c2)CC(=O)N([C@H](C)CO)C[C@@H](C)[C@H](CN(C)C(=O)Nc2c(C)noc2C)O3)cc1	0.89
SMILES	IDE exosite inh
N#C[C@@H]1N[C@@H](CO)[C@H]1c1ccc(-c2ccccc2F)cc1	2.1
C[C@@H]1CN([C@H](C)CO)C(=O)c2cc(NS(=O)(=O)c3cn(C)cn3)ccc2O[C@@H](C)CCCCO[C@H]1CN(C)C(=O)Nc1ccc(C(F)(F)F)cc1	-0.32
O=C(c1ccc(F)cc1)N1CCCCN2[C@@H](CO)[C@H](c3ccc(C#CC4(O)CCCC4)cc3)[C@@H]2C1	5.8
O=C1CN(S(=O)(=O)Cc2ccccc2)C[C@H]2[C@@H](c3ccc(C#Cc4cccnc4)cc3)[C@@H](CO)N12	-5.8*
O=C(c1cnccn1)N1CC(=O)N2[C@H](CO)[C@H](c3ccc(C#CCc4ccccc4)cc3)[C@H]2C1	-1.3
CO[C@H]1CN(C)C(=O)c2cc(NC(=O)c3ccc4c(c3)OCO4)ccc2OC[C@H](C)N(CCC(F)(F)F)C[C@H]1C	1.3
